Bioassay records (PubChem BioAssay)
Shiga inhibitor: blocks Shiga toxin action in Vero cells. Vero cells, Shiga toxin protein synthesis inhibition reporter. inhibition, % at 38.7 µM. 290,000 compounds, 9.2% hits. AID 2315; in the data active = inhibition mostly above about 28%, no sharp cut-off; inactive = mostly below about 43%
Sm TGR inh: inhibitors of Schistosoma mansoni thioredoxin glutathione reductase | Q962Y6 | Potency, µM (top dose mostly 114 µM), hits mostly inhibitors | purified TGR, DTNB reduction, TNB absorbance 405 nm | AID 485364 | 360,000 compounds, 3% hits; active = well fitted inhibition curve with a large enough effect; inconclusive = small, poorly fitted or top-dose-only effect; inactive = no such curve, though single readings can be large or run the other way; also: nearly all actives have a fitted effect of over 60% in size
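TGR 20 nM + NADPH 100 uM (dispensed conc.), cpd preinc 15 min RT; start with NADPH (500 uM addition) then DTNB (15 mM addition). Kinetic TNB absorbance, 405 nm filter. Four-parameter Hill fit across titration.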
Cycloheximide cs: affects cycloheximide protein synthesis inhibition readout, counter-screen; cell reporter, cycloheximide protein synthesis inhibition counterscreen; max response, %; 300,000 compounds, 12% hits; AID 2314; in the data active = max response mostly above about 13%, no sharp cut-off; inactive = mostly below about 14%; also: read at 38.3 µM for the half of the compounds with a filed dose
FMDV antiviral: blocks foot and mouth disease virus | FMDV antiviral cell-based qHTS | 410,000 compounds, 1.2% hits | Potency, µM (highest dose often 57.9 µM), actives largely listed as inhibitors; calls by dose curve; tested in HEK293T cells; also: read-out not given here; nearly all actives have a fitted effect of over 45% in size
Numbers stand for hits; i = inactive; ? = inconclusive; nt = no result shown; + = active, no number. Sampled rows, rich in hits. Any-hit rate of the full collection: about 12%.

SMILES	Shiga inhibitor	Sm TGR inh	Cycloheximide cs	FMDV antiviral
CC(=O)NCCC(=O)Nc1nc2ccc(Oc3ccccc3)cc2s1	100.8	i	61.5	i
O=C(Nc1nc2ccccc2[nH]1)C1CCCO1 (stereo not drawn)	i	i	23	nt
CCCCOC(=S)NC(=O)c1sc2ccccc2c1Cl	i	i	i	i
Cc1ccccc1C(=O)c1cccn1CC(=O)NCc1ccc(F)cc1	i	i	i	i
CCn1nnc(NC(=O)c2cccnc2Cl)n1	i	i	i	i
COc1ccc(C(=O)Nc2ccc(N3CCOCC3)cc2)cc1S(=O)(=O)N1CCOCC1	nt	i	nt	i
O=C(Nc1ccc(F)cc1F)c1cc2ccc3cccnc3c2[nH]1	nt	i	nt	i
Cc1ccc(Nc2nc(Cl)c(C=O)s2)cc1Cl	i	i	23	i
O=C(CSc1nnnn1Cc1ccccc1)NCC(=O)c1ccccc1	i	50.1µM	i	nt
N/C(=N\OC(=O)c1ccc(Cl)cc1)c1nonc1N	78	i	44	i
CC(C)N1CCC(N2CCN(Cc3ccc(-c4ccccc4Cl)o3)CC2CCO)CC1 (stereo not drawn)	i	i	i	i
COc1ccccc1CNC(=O)c1ccc2nc(N3CCCCC3)sc2c1	nt	i	nt	i
COC(=O)c1ccc(CNC(=O)COC(=O)/C=C/c2ccc(OC)c(OC)c2)cc1	nt	nt	nt	i
CCNC(=S)Nc1ccc(OCc2nc3ccccc3s2)cc1	nt	i	33	i
c1ccc2c(c1)nc(N1CCOCC1)c1nnnn12	+	i	32	i
COC(=O)C(C(=O)OC)C(C[N+](=O)[O-])c1ccc(OC)c(OC)c1 (stereo not drawn)	i	i	i	i
CN(C)C(CNC(=O)c1sc2ccccc2c1Cl)c1ccco1 (stereo not drawn)	nt	nt	nt	i
CCOc1ccc(S(=O)(=O)/N=C(/Nc2ccc(OC)cc2)c2ccccc2)cc1	i	i	i	i
O=C(CSc1nnc(-c2ccco2)c(-c2ccco2)n1)Nc1ccccc1	i	1.78µM	31.5	i
COc1ccc(NC(=O)c2c(NCc3ccc(C)o3)sc3c2CCC(C)C3)cc1 (stereo not drawn)	nt	10µM	nt	i
CCc1ccc(OCCNC(=O)c2cccs2)cc1	53	i	41	i
CCn1c(CN2CCCCC2)nc2cc(NC(=O)COc3ccc(C(C)(C)C)cc3)ccc21	nt	i	nt	?
Cn1nnc(NC(=S)NC(=O)c2ccc3ccccc3c2)n1	nt	nt	nt	i
O=C(N/N=C/c1c[nH]c2ccccc12)c1cc(Cl)ccc1O	43.9	i	45.3	i
COc1ccc(/C=C/C(=O)Nc2cccc(F)c2)cc1S(=O)(=O)N1CCOCC1	i	i	28	35µM
SMILES	Shiga inhibitor	Sm TGR inh	Cycloheximide cs	FMDV antiviral
O=C(Nc1nnc(C2=COCCO2)o1)c1cccc(F)c1	i	i	11	i
COc1ccc(/C=C/C(=O)NCC2COc3ccccc3O2)c(OC)c1 (stereo not drawn)	46.3	i	20.3	i
Cc1ccc(NC(=O)CN2C(=O)S/C(=C\c3cc(C)n(-c4ccc(C(=O)O)cc4)c3C)C2=O)cc1	i	nt	i	i
O=C1NC(=S)NC(=O)C1C/C=C/c1ccccc1	i	?	i	nt
Cc1ccc(C(=O)CSc2nc3ccccc3o2)cc1	i	i	26	nt
O=c1c(=O)n(-c2ccc(F)c(F)c2)ccn1Cc1ccc(F)cc1Cl	nt	i	nt	i
COc1ccccc1-n1c(=O)c2c3c(sc2n(C)c1=O)CN(C(C)=O)CC3	nt	i	nt	i
CCC(C)C(=O)Nc1nc2ccc(OC)cc2s1 (stereo not drawn)	70.7	i	41.8	i
N#C/C(=C\c1ccc[nH]1)C(=O)Nc1ccccc1F	74	i	34	i
CCc1ccc(/C=C(/C#N)c2nc(-c3ccc(C)cc3)cs2)cc1	nt	i	nt	i
CCOC(=O)c1cc(CNC(=O)c2c(C)oc3c2CCCC3)c(C)o1	i	22.4µM	i	i
CCc1ccccc1NC(=O)Cn1nnc(-c2nc(-c3ccc(C)cc3)no2)c1N	nt	i	nt	i
O=C(Nc1ccc2nsnc2c1)N1CCCCC1	i	i	30	i
O=C(N/N=C/c1cc([N+](=O)[O-])ccc1O)C1CC1	i	i	i	i
Cc1ccc(-c2cn3nc(-c4ccccc4)c(-c4ccccc4)nc3n2)cc1	i	i	16	i
CCOc1ccccc1OCc1nn2c(COc3ccccc3)nnc2s1	i	i	i	i
CCCC(=O)Nc1cccc(-c2cn3c(C)csc3n2)c1	nt	i	nt	i
O=C(/C=C/c1ccco1)NCC1OCCc2ccccc21 (stereo not drawn)	i	0.501µM	i	i
COC(=O)C(C)Sc1nnc(Cc2cc(=O)[nH]c(=O)[nH]2)n1-c1cc(C)ccc1C (stereo not drawn)	i	i	i	i
CC1Sc2ccc(S(=O)(=O)N3CCC(C(=O)Nc4cccc(Cl)c4)CC3)cc2NC1=O (stereo not drawn)	i	i	i	20µM
CCOC(=O)Cc1csc(NC(=O)CSc2nnc(-c3ccncc3)o2)n1	i	nt	i	i
Cc1cc2nc(Sc3c([N+](=O)[O-])nc(C)n3Cc3ccccc3)[nH]c2cc1C	i	17.8µM	i	31.6µM
CCn1c(SCC(=O)Nc2cc(Cl)ccc2OC)nc2c([nH]c3ccccc32)c1=O	nt	i	nt	i
Cc1csc(NC(=O)CSc2nnc(-c3ccoc3C)o2)n1	69.8	i	41.0	i
COc1ccc(OCc2nc(N)nc(Nc3ccccc3)n2)cc1	i	i	21	i
SMILES	Shiga inhibitor	Sm TGR inh	Cycloheximide cs	FMDV antiviral
O=C(O)C12CC3CC(C1)CC(n1ncc(NCc4ccco4)c(Cl)c1=O)(C3)C2	i	2.8µM	i	i
CN(C)c1ccc(/C=N/NC(=O)c2ccccc2Cl)cc1	i	i	34.9	i
COc1cccc(CNC(=O)Cn2c(SCC(=O)Nc3ccc(C)c(C)c3)nc3ccccc32)c1	nt	i	nt	i
CCN(CC)S(=O)(=O)c1ccc2c(c1)c(=O)c(C(=O)N1CCN(c3cc(C)ccc3C)CC1)cn2C	nt	i	nt	i
COc1ccccc1Nc1nnc(SCC(=O)NC2CCCC2)s1	nt	i	nt	i
CCOc1ccc(CCNC(=O)c2sc3ncccc3c2-n2cccc2)cc1OCC	nt	i	nt	?
O=C(NCCc1csc(-c2cccnc2)n1)c1ccc(F)c(F)c1	nt	i	nt	i
CC(=O)c1cn(CC(=O)NCc2ccc3c(c2)OCO3)c2ccccc12	i	i	i	?
CC(/C=N/NC(=O)c1c(Br)cnn1C)=C\c1ccccc1	47.0	i	25.1	i
CC(=O)c1ccc(NC(=O)CN(c2c(C)cccc2C)S(C)(=O)=O)cc1	99	i	23	i
COc1ccc(N(Cc2cc3ccccc3[nH]c2=O)S(=O)(=O)c2ccc(C)cc2)cc1	39	i	27	i
Cc1ccc(-c2nc(CN(C)C3CCOC3)c(C)o2)s1 (stereo not drawn)	i	i	25.4	i
CC1CCN(c2nn3c(=O)c(C(=O)NCc4ccc(Cl)cc4)cnc3s2)CC1	nt	i	nt	i
COc1ccccc1CNc1nc(NCCOc2ccccc2)c2sccc2n1	nt	nt	nt	i
Cc1cc(OCCn2c(C3CC(=O)N(Cc4ccc(F)cc4)C3)nc3ccccc32)ccc1Cl (stereo not drawn)	nt	i	nt	?
c1ccc(-c2nc3ccccc3nc2-c2ccccn2)nc1	i	i	i	i
Cc1ccc(S(=O)(=O)CC(=O)c2ccccc2)cc1	i	i	i	i
